Bioassay records (PubChem)
Sampled rows, rich in hits. Any-hit rate of the full collection: about 32%.
CYP2C19 act: cytochrome P450 2C19 (human) activation; recombinant CYP2C19, luciferin-H EGE luminescence; hits give high values; 0 = fully inhibited enzyme, 1 = untreated enzyme; activation factor at 5 µM; 96,000 tested, under 10 active; AID 1025;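 active = activation factor of at least 2 at 5 µM in the primary screen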;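 also: 0 = wells with 2.5 mM tranylcypromine and 1 = vehicle-only wells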
Target sequence (P33261 whole entry, looked up): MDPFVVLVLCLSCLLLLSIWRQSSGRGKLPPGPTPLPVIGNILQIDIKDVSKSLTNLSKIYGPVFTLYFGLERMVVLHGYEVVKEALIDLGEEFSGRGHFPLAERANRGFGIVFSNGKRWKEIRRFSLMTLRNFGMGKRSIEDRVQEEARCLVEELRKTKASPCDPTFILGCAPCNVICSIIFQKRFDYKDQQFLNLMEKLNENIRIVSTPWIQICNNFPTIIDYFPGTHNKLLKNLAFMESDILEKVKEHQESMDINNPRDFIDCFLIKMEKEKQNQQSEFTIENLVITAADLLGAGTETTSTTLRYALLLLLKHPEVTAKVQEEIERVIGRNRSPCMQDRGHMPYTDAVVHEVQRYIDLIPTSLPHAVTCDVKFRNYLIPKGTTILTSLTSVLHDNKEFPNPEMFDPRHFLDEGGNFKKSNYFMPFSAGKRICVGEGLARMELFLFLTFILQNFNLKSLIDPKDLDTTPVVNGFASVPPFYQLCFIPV
PostGolgi yeast: growth inhibition of a yeast mutant, post-Golgi transport screen; post-Golgi transport phenotypic cell assay; inhibition, % at 10 µM; 0.9% of 98,000 active; AID 739;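 also: yeast cells grown in 1536-well plates; yeast grown about 18 h at 30C before absorbance read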
CYP2C19 inhib: inhibitors of human CYP2C19. inhibition, % at 5 µM. P33261. CYP2C19 Supersomes, luciferin-H EGE luminescence, 30 min. AID 778. 21% of 96,000 active;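 active = CYP2C19 inhibition above a set limit at 5 µM in the primary screen, cut at about 50% in these data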;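 also: plate controls were negative control wells for no effect and 2.5 mM tranylcypromine positive control for full effect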
CYP2C9 activ: increases human cytochrome P450 2C9 activity. P11712. 1.4% of 96,000 active. recombinant CYP2C9, luciferin-H conversion, luminescence; hits give high values; factor 1 = untreated enzyme, 0 = blocked. activation factor at 5 µM;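 active = activation factor of 2 or more for CYP2C9 at a 5 µM dose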;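 also: 0 = sulfaphenazole-blocked wells and 1 = vehicle-only wells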
PostGolgi ctrl: yeast control strain growth, post-Golgi counter-screen; 5% of 98,000 active; inhibition, % at 10 µM; efflux-deficient yeast background strain, growth absorbance A615, 16 h
CYP2C9 inhib: blocks human cytochrome P450 2C9. CYP2C9 Supersomes, luciferin-H conversion, luminescence. AID 777. inhibition, % at 5 µM. 20% of 96,000 active;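 active = blocking of liver enzyme CYP2C9 beyond about 50% at 5 µM, limit read from the data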
* = called active by the depositor; / = no result given. Rule as the data show it, unless noted: active = inhibition above about 30%; inactive = the rest.

SMILES	CYP2C19 act	PostGolgi yeast	CYP2C19 inhib	CYP2C9 activ	PostGolgi ctrl	CYP2C9 inhib
NC(=O)CSc1nc(-c2ccccc2Cl)ns1	0.6	-6.3	42.5	0.7	3.3	25.6
CCCCOC(=O)Cn1c2ccc(OC)cc2c2nc3ccccc3nc21	1.1	11.5	-8.4	0.8	11.6	20.4
CCOC(=O)C1CCN(C(=O)c2ccc(SC)cc2OC)CC1	0	5.1	98.8*	1.4	4.7	-37.9
CC(C)(C)C1CCc2nc(NC(=O)Cc3cn4ccsc4n3)sc2C1 (configuration not stated)	0.8	0.3	19.6	0.7	46.2*	34.4
O=C(Nc1cccc(Cl)c1N1CCCCC1)c1ccc2c(c1)OCCO2	0.8	5.2	19.1	0.3	8.9	65.4*
CCOC(=O)C1CCCN(C(=O)c2sc3nc(-c4ccccc4)cn3c2C)C1 (configuration not stated)	0.4	/	59.1*	0.4	/	56.0*
Cn1c(OCc2cccnc2)nc2c1c(=O)n(Cc1ccccc1)c(=O)n2C	0.9	-1.7	6.7	0.9	4.3	9.8
Cc1nc2nc(C)n(-c3ccccc3)c2s1	1	0.8	-1.1	1	6.5	2.0
O=C(OCc1nnc(-c2ccccc2)o1)c1ccc2c(c1)OCO2	0.3	-13.3	65.4*	0.2	23.0	81.2*
O=C1CCc2cc(S(=O)(=O)N3CCC(C(=O)NC4CCCc5ccccc54)CC3)ccc2N1 (configuration not stated)	0.9	-0.8	11.8	0.9	7.4	5.4
CCCC(=O)Nn1cnc2c(c1=O)C1(CCCCC1)Cc1ccccc1-2	0.5	-1.5	50.2*	0.4	34.8*	64.0*
CCOc1ccccc1NC(=O)c1ccoc1C	0.9	20.7	10.4	1.6	6.5	-62.4
CCc1ccc(CCC(=O)Nc2sc3c(c2C#N)CCCC3)o1	0.9	0.0	9.0	0.7	6.7	34.2
CCOC(=O)Cn1cc(C(=O)c2ccco2)c2ccccc21	0.2	-2.1	81.4*	0.2	8.3	84.5*
Cc1nn(Cc2ccccc2)c(C)c1NC(=O)CSc1nnc(-c2cc(Cl)ccc2O)n1C	0.9	-5.2	14.3	0.6	6.8	43.4
COC(=O)c1cc(OC)c(OC)cc1NC(=O)c1ccc(C)cc1	0.6	0.3	42.5	0.5	26.5	50.8*
N/C(=N/O)c1nc(N2CCCCC2)nc(N2CCCCC2)n1	/	0.5	/	/	-4.7	/
O=C(COc1ccccc1Br)N1CCN(c2ccccc2)CC1	0.1	-4.9	94.6*	1	14.4	-4.3
CCOC(=O)COc1nc(Nc2ccccc2C)nc(N(C)C)n1	0.6	-3.6	35.1	0.6	2.2	35.9
Cn1c(CSc2nc3ccccc3s2)n[nH]c1=S	0.5	-6.8	53.6*	0.9	4.0	12.7
COc1ccc(C(=O)/C=C/Nc2cccc(C)n2)cc1OC	0.7	-3.7	33.6	1.3	22.0	-29.2
Cn1c(=O)c2c(nc(SCCCC#N)n2Cc2c(F)cccc2Cl)n(C)c1=O	0.9	3.2	13.5	0.4	10.3	59.3*
CCC(CC)C(=O)N1c2ccc(F)cc2CCC1C (configuration not stated)	0.6	-4.8	43.0	0.3	-9.9	74.4*
OC1C2(Cc3ccccc3)CN3CCN(C2)CC1(Cc1ccccc1)C3 (configuration not stated)	0.9	-1.1	13.0	0.9	16.1	9.9
Cc1noc(C)c1COc1ccc(C(=O)OCC(=O)N2CC3(C)CC2CC(C)(C)C3)cc1 (configuration not stated)	0.4	-1.0	63.5*	0.5	-3.1	52.9*
SMILES	CYP2C19 act	PostGolgi yeast	CYP2C19 inhib	CYP2C9 activ	PostGolgi ctrl	CYP2C9 inhib
COc1ccc(-c2noc(CSc3nnc(-c4ccccc4)n3C)n2)cc1	0.2	-6.6	84.4*	0.3	14.5	65.8*
O=C(O)c1nc(N2CCCC2)ncc1Cl	1	0.8	0.9	0.9	-11.4	5.9
O=C(NCCc1cccc(F)c1)[C@@H]1CSC2c3ccccc3C(=O)N21 (some centres not stated)	0.8	3.6	21.0	0.7	6.6	28.5
COc1cccc(OC)c1C(=O)Nc1cc(C)on1	0.9	-0.8	5.1	1.1	6.8	-10.6
Cc1nc(SCC(=O)Nc2ccnc3ccccc23)n[nH]1	0.8	4.6	19.7	0.8	3.7	22.4
COc1ccccc1OCCCn1c(=O)sc2ccccc21	0	-0.3	100.0*	0.3	16.0	74.3*
O=S(=O)(NCc1cccnc1)c1ccccc1	0.8	-1.4	16.2	1.1	9.3	-5.4
CCOc1ccc(C2N(c3ccc(F)cc3)C(=O)C3CCCN32)cc1 (configuration not stated)	0.2	-7.4	83.4*	0.2	1.1	82.7*
CCCCCOc1ccc(NC(=O)C(=O)NCCCn2ccnc2)cc1	0.1	-4.3	88.6*	0.2	22.5	83.1*
CCc1nnc(NC(=O)C(C)N2C(=O)C3C4C=CC(C4)C3C2=O)s1 (configuration not stated)	1.2	10.2	-16.1	1	-1.3	2.9
CCn1c(SCC(=O)N2CCCc3ccccc32)nnc1-c1cccs1	0.8	-8.6	20.0	1.2	-10.3	-23.8
O=C1CN(C(=O)COC(=O)COc2ccc3c(c2)CCC3)c2ccccc2N1	1	15.2	4.2	1	2.6	1.0
Cc1[nH]nc2c1C(Cc1ccccc1)C(C#N)=C(N)O2 (configuration not stated)	0.3	-4.7	65.5*	0.7	-3.6	33.0
COc1cc2ncnc(NCc3ccc(C)cc3)c2cc1OC	0.4	21.9	62.6*	1	-2.2	-2.1
CCc1ccc(C2(C)SC(NC(C)=O)=NN2C(C)=O)cc1 (configuration not stated)	0.3	-6.8	70.8*	0.8	29.0	22.6
CCn1c(=O)cc(SCC(=O)N(C)Cc2ccccc2)c2ccccc21	0.4	-9.3	55.5*	2*	5.2	-98.0
N#CC(C(=O)C1CCCCC1)c1nc2ccccc2[nH]1 (configuration not stated)	0.8	-4.1	17.6	0.6	47.0*	42.2
CC(C)(C)C1CCc2c(sc(NC(=O)c3cccs3)c2C(=O)N2CCCCC2)C1 (configuration not stated)	1.1	17.7	-5.6	1	-0.8	3.1
COc1ccc(NS(=O)(=O)c2cc(-c3nnnn3C)ccc2OC)cc1	0.7	-8.4	33.1	0.8	12.4	19.8
CN(C)c1ccc(-c2nn3c(-c4ccccc4Cl)nnc3s2)cc1	0.7	2.2	26.6	0.9	10.1	13.3
COc1ccccc1-c1c(C)nn2c(N3CCC4(CC3)OCCO4)cc(C)nc12	0.9	4.1	12.0	0.9	97.6*	6.3
